# Results filed as inconclusive are left out. The source made the active and inactive calls. How the source made its calls, unless noted: active means hit-call score of the fitted dose curve at least 0.9, where 1 is the maximum; inconclusive means response in the unintended direction; inactive means score below 0.9.
# Tests used:
# [1] = CEETOX_H295R_MTT_cell_viability: Viability Assessment in the CeeTox HT-H295R MTT Assay (AID 2283718; active means hit-call score of the fitted dose curve at least 0.9, where 1 is the maximum; inactive means score below 0.9;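 on AC50: curve fitted both ways so AC50 may mark viability loss or gain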)
# Outline: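 Human H295R adrenal cells, prestimulated 48 h with 10 uM forskolin, were exposed 48 h to chemicals in 0.1% DMSO. Viability was measured in the same wells by MTT (0.5 mg/ml, 4 h, 37 C), absorbance 570/650 nm, as percent of controls.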
# [2] = Tanguay_ZF_120hpf_ActivityScore_legacy: (Legacy) Oregon State University Tanguay Lab 120 Hour Post-fertilization zebrafish Assay Score for Activity (AID 2283742);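 on AC50: dechorionated Tropical 5D wild-type zebrafish embryos held singly per well; static exposure from 6 hpf until 120 hpf at 28 °C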
# Outline: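 Dechorionated Tropical 5D embryos, one per well from 6 hpf, statically exposed to 120 hpf at 28 °C in 0.64% DMSO. Mortality and malformations scored binary by brightfield microscopy; activity score combines 18 endpoints, fitted positively versus DMSO.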
# [3] = STM_H9_CystineISnorm_perc: Stemina devTOX quickPredict H9 human embryonic stem cell (hESC)-based Assay for Cystine (CYSS) Metabolite Biomarker, Normalized (AID 2283713; active means hit-call score of the fitted dose curve at least 0.9, where 1 is the maximum; inactive means score below 0.9)
# Outline: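 Secreted cystine was measured by UPLC-HRMS in H9 hESC medium after 72h compound exposure with 24-hourly replenishment. Values are standard-normalized areas relative to 0.1% DMSO.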
# [4] = STM_H9_OrnCyssISnorm_ratio: Stemina devTOX quickPredict H9 human embryonic stem cell (hESC)-based Assay for Ornithine (ORN):Cystine (CYSS) Ratio (AID 2283714)
# Outline: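 Undifferentiated H9 hESCs exposed 72 h, media and compound replaced every 24 h; final 24-h conditioned media deproteinized and analysed by UPLC-HRMS against C13 spike-ins. Value is the internal-standard-normalized ORN/CYSS ratio versus 0.1% DMSO.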
# [5] = ArunA_CellTiter_hNC: Viability Assessment in the ArunA Biomedical's Oris Neural Crest (hNC) Cell Migration Assay (AID 2283752)
# Procedure: (§1) ArunA_CellTiter_hNC is a cell-based, single-readout assay that uses human H9-derived embryonic neural crest stem cells (hNC). Measurements were taken 72 hours after chemical dosing in a 96-well plate.ArunA_CellTiter_hNC is an assay component measured from the ArunA_CellTiter_hNC assay. It is designed to make measurements of viability, a form of viability reporter, as detected with fluorescence intensity signals by HCS Fluorescent Imaging technology. Data from the assay component ArunA_CellTiter_hNC was analyzed at the endpoint, ArunA_CellTiter_hNC, in the positive analysis fitting direction relative to DMSO as the negative control and baseline of activity. Using a type of viability reporter, loss-of-signal activity can be used to understand viability. To generalize the intended target to other relatable targets, this assay endpoint is annotated to the cell cycle intended target family, where the subfamily is cytotoxicity.
# To assess the hNP and hNC migration and cell titer endpoints, 60,000 cells per well were plated onto Matrigel in basal growth medium with LIF and bFGF in a 96-well plate format. Plates were incubated for 16 h at 37C followed by a 72 h exposure to chemical in the test medium. For the migration endpoints, cells were seeded and incubated in presence of 'seeding stoppers' to prevent cell migration and growth into the detection zone. At the beginning of chemical exposure, stoppers were removed, and growth medium was replaced with test medium. In the case of the stopper control wells, stoppers remained in place following replacement of growth medium with test medium. Following 72 -h exposure to the test medium, cells were stained at 37C for 30-60 min with calcein-AM. Cell viability in the detection zone was quantitated using a Flexstation3 microplate reader (ex494 nm/em 517 nm). Corresponding cell titer endpoints were assessed for the hNP and hNC cells using the Promega CellTiter Aqueous One Solution Cell Proliferation Assay (Cat no. G3581; CellTiter 96). Finally, to gain insight into the mechanisms by which cells migrate into the detection zone, Ki-67 expression was quantified for 10 additional chemicals in the hNP and hNC systems. Additionally, cytochalasin D was used as a positive control to inhibit cell migration. Supplementing the AB2 Basal Medium: 1. Decontaminate the external surfaces of all supplement vials and the medium bottle with ethanol or isopropanol. 2. Aseptically open each supplement vial and add the amount indicated below to the basal medium with a pipette. To make 100 ml of complete medium: AB2 Neural Medium 96 mL, ANS Supplement 2 mL, bFGF (50 ug/mL) 40 uL, LIF (10 ug/mL) 100 uL, L-Glutamine (200 mM) 1 mL, Penicillin (5,000 U/mL)/ Streptomycin (5,000 ug/mL) 1 mL. 3. Supplemented medium should be stored at 2-8C, protected from light. The complete medium should be given a 2 week expiration date. Dispense the complete medium into aliquots to avoid repeated heating prior to each use.Plate Coating Protocol for hNP1 Neural Progenitor Expansion: To coat dishes perform the following steps: 1. Thaw BD Matrigel at 2-8C overnight. Matrix will gel rapidly at 22C to 35C. Keep Matrigel on ice and use pre-cooled pipettes, plates and tubes when preparing. Gelled Matrigel may be re-liquified if placed at 2-8C on ice for 24 to 48 hours. 2. Handle using aseptic technique in a laminar flow hood. 3. Once BD Matrigel Matrix is thawed, swirl vial to be sure that material is evenly dispersed. 4. Place thawed vial of BD Matrigel Matrix in sterile area, decontaminate the external surfaces with ethanol or isopropanol and air dry. BD Matrigel Matrix may be gently pipetted using a pre-cooled pipette to ensure homogeneity. 5. Dilute Matrigel 1:200 with cooled Dulbecco's Modified Eagle's Medium. Keep on ice. 6. Add 2 mL diluted Matrigel to a 35-mm dish. Swirl to ensure the entire surface of the 35-mm dish is covered with the Matrigel solution. 7. Place dishes at 2-8C for 1-3 hours. 8. Rinse thoroughly with PBS. 9. Remove PBS and use immediately. […]
# [6] = ArunA_CellTiter_hNP: Viability Assessment in the ArunA Biomedical's Oris Neural Crest (hNC) Cell Migration Assay (AID 2283753)
# Procedure: as §1, with “ArunA_CellTiter_hNP” for “ArunA_CellTiter_hNC”, “neuroprogenitor” for “embryonic neural crest”, “(hNP1).Measurements” for “(hNC). Measurements”, “plate.ArunA_CellTiter_hNP” for “plate.ArunA_CellTiter_hNC”, “ArunA_CellTiter_hNP,” for “ArunA_CellTiter_hNC,”, “understand the” for “understand”
# To assess the hNP and hNC migration and cell titer endpoints, 60,000 cells per well were plated onto Matrigel in basal growth medium with LIF and bFGF in a 96-well plate format. Plates were incubated for 16 h at 37C followed by a 72 h exposure to chemical in the test medium. For the migration endpoints, cells were seeded and incubated in presence of 'seeding stoppers' to prevent cell migration and growth into the detection zone. At the beginning of chemical exposure, stoppers were removed, and growth medium was replaced with test medium. In the case of the stopper control wells, stoppers remained in place following replacement of growth medium with test medium. Following 72 -h exposure to the test medium, cells were stained at 37C for 30-60 min with calcein-AM. Cell viability in the detection zone was quantitated using a Flexstation3 microplate reader (ex494 nm/em 517 nm). Corresponding cell titer endpoints were assessed for the hNP and hNC cells using the Promega CellTiter Aqueous One Solution Cell Proliferation Assay (Cat no. G3581; CellTiter 96). Finally, to gain insight into the mechanisms by which cells migrate into the detection zone, Ki-67 expression was quantified for 10 additional chemicals in the hNP and hNC systems. Additionally, cytochalasin D was used as a positive control to inhibit cell migration. Supplementing the AB2 Basal Medium: 1. Decontaminate the external surfaces of all supplement vials and the medium bottle with ethanol or isopropanol. 2. Aseptically open each supplement vial and add the amount indicated below to the basal medium with a pipette. To make 100 ml of complete medium: AB2 Neural Medium 96 mL, ANS Supplement 2 mL, bFGF (50 ug/mL) 40 uL, LIF (10 ug/mL) 100 uL, L-Glutamine (200 mM) 1 mL, Penicillin (5,000 U/mL)/ Streptomycin (5,000 ug/mL) 1 mL. 3. Supplemented medium should be stored at 2-8C, protected from light. […]
# [7] = ArunA_Migration_hNC: ArunA Biomedical's Oris Neural Crest (hNC) Cell Migration Assay (AID 2283755)
# Outline: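 Human H9-derived neural crest stem cells, 60,000/well on Matrigel, 16 h at 37C, then 72 h chemical exposure after seeding-stopper removal. Migration into detection zone read as calcein-AM fluorescence (ex494/em517), relative to DMSO.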
# [8] = ArunA_NOG_NucleusCount: ArunA Biomedical's Neurite Outgrowth (NOG) Assay for Nucleus Count (AID 2283756)
# Outline: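 Human H9-derived differentiated neurons were exposed for 48 h right after seeding. Hoechst-stained nuclei gated by size and intensity were counted by automated high-content imaging as viable neurons. Loss of signal vs DMSO.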
# [9] = ArunA_Migration_hNP: ArunA Biomedical's Oris Neuroprogenitor (hNP) Cell Migration Assay (AID 2283754)
# Outline: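 Human H9-derived hNP1 neuroprogenitors on Matrigel with LIF/bFGF, plated around seeding stoppers for 16 h at 37C; stoppers removed at start of 72 h chemical exposure. Calcein-AM staining, fluorescence 494/517 nm in detection zone; loss-of-signal vs DMSO; cytochalasin D control.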
# [10] = tested on: Thyroperoxidase (TPO), gene 445522; experiment: CCTE_Simmons_GUA_TPO: CCTE's Guaiacol Assay for Thyroperoxidase (TPO) Inhibition, Simmons Lab (AID 2283750)
# Outline: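 Porcine thyroid microsomes (25 ug) in 200mM potassium phosphate, preincubated 30 s at 37C with compound (8 concentrations, 5 nM–87.5 uM) and 35mM guaiacol; 1mM H2O2 starts reaction. Absorbance change at 450nm over first 80 s; loss of signal versus DMSO, three replicates.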
compound,measurement,setting,value
C[C@]12C=CC(=O)C=C1CC[C@@H]1[C@@H]2C(=O)C[C@@]2(C)[C@H]1CC[C@]2(O)C(=O)CO,AC50,[1],0.844 µM (active)
same,outcome,[2],inactive
Cc1nc(-c2ccc3c(c2)CCN(CCC2CCC(NC(=O)/C=C/c4ccc(F)cc4)CC2)CC3)no1 (stereo unspecified),outcome,[3],inactive
same,outcome,[1],inactive
same,outcome,[2],inactive
OC[C@@H](O)[C@@H](O)[C@H](O)[C@H](O)CO,outcome,[3],inactive
same,outcome,[4],inactive
same,outcome,[2],inactive
same,outcome,[5],inactive
same,AC50,[6],80.6 µM (active)
same,outcome,[7],inactive
same,AC50,[8],50 µM (active)
O=c1[nH]cc(F)c(=O)[nH]1,AC50,[3],2.71 µM (active)
same,AC50,[4],3 µM (active)
same,outcome,[2],inactive
NC(=O)Cn1c(=O)cc(CCN2CCN(c3nccc4sccc34)CC2)c2ccc(F)cc21,outcome,[3],inactive
same,outcome,[4],inactive
same,outcome,[1],inactive
same,outcome,[2],inactive
CCCc1cc(=O)[nH]c(=S)[nH]1,outcome,[3],inactive
same,outcome,[4],inactive
same,outcome,[2],inactive
same,outcome,[9],inactive
same,outcome,[7],inactive
same,outcome,[8],inactive
O=C(O)Cc1ccccc1Nc1c(Cl)cccc1Cl,outcome,[3],inactive
same,outcome,[4],inactive
same,AC50,[2],35 µM (active)
Cc1oc(-c2ccccc2)nc1CCOc1cccc2c1ccn2CCC(=O)O,AC50,[3],0.0105 µM (active)
same,outcome,[1],inactive
same,outcome,[2],inactive
Oc1ccc2ccccc2c1N=Nc1ccccc1,outcome,[3],inactive
same,outcome,[4],inactive
same,outcome,[1],inactive
same,AC50,[2],0.0559 µM (active)
same,outcome,[5],inactive
same,outcome,[9],inactive
same,outcome,[7],inactive
C=CCOC(=O)c1ccccc1C(=O)OCC=C,AC50,[3],53.5 µM (active)
same,AC50,[4],41.3 µM (active)
same,outcome,[1],inactive
same,AC50,[2],37.4 µM (active)
CC(CO)OC(C)CO (stereo unspecified) (tested in a mixture with another compound),outcome,[3],inactive
same,outcome,[2],inactive
Cc1cccc(Nc2cc(Cl)nc(SCC(=O)O)n2)c1C,AC50,[3],53.6 µM (active)
same,outcome,[1],inactive
same,outcome,[2],inactive
Cc1cc(NC(=O)C(=O)O)cc(C)c1Oc1ccc(O)c2c1CCC2,outcome,[3],inactive
same,outcome,[1],inactive
same,AC50,[2],0.216 µM (active)
same,outcome,[5],inactive
same,outcome,[9],inactive
same,outcome,[7],inactive
same,outcome,[8],inactive
COc1ccc2c(c1)c(CC(=O)O)c(C)n2C(=O)c1ccc(Cl)cc1,outcome,[3],inactive
same,AC50,[4],84.8 µM (active)
same,outcome,[1],inactive
CCOc1ccc2c(c1)C(C)=CC(C)(C)N2,outcome,[3],inactive
same,outcome,[4],inactive
same,outcome,[1],inactive
same,outcome,[2],inactive
same,AC50,[10],130 µM (active)
Nc1ccccc1N,outcome,[3],inactive
same,AC50,[4],8.66 µM (active)
same,outcome,[1],inactive
same,outcome,[2],inactive
O=c1c(O)c(-c2ccc(O)c(O)c2)oc2cc(O)cc(O)c12,outcome,[3],inactive
same,outcome,[2],inactive
same,outcome,[5],inactive
same,AC50,[6],3.88 µM (active)
same,AC50,[9],3.08 µM (active)
same,AC50,[7],2.36 µM (active)
CN1CCN(Cc2cc(-c3ccc4[nH]c(=O)oc4c3)co2)[C@@H](c2ccc(F)cc2)C1,AC50,[3],5 µM (active)
same,AC50,[4],5 µM (active)
same,outcome,[1],inactive
same,outcome,[2],inactive

# From PubChem BioAssay (EPA / NIEHS)
